Results on four compounds are retold here after PubChem BioAssay (EPA / NIEHS).

Read-out in assay [1]: solute carrier (SLCO1B1), SLCO1B1 (gene 10599)
The assay can be described thus: LTEA_HepaRG_SLCO1B1: Life Technologies and Expression Analysis (LTEA) Assay for solute carrier (SLCO1B1) using HepaRG (AID 2283530; active means hit-call score of the fitted dose curve at least 0.9, where 1 is the maximum; inactive means score below 0.9). To be noted: mRNA level, 48 h; actives raise or lower the signal. In outline:
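HepaRG, serum-free induction medium, 48 h dosing, 8-pt half-log from 100 uM, 0.5% DMSO vehicle, duplicates. Readout: SLCO1B1 mRNA, qRT-PCR, ACTB/GAPDH/POLR2A normalization; up or down fit vs DMSO.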

Read-out in assay [2]: sulfotransferase 2A1 (SULT2A1), SULT2A1 (gene 6822)
In words: LTEA_HepaRG_SULT2A1: Life Technologies and Expression Analysis (LTEA) Assay for sulfotransferase 2A1 (SULT2A1) using HepaRG (AID 2283531; active means hit-call score of the fitted dose curve at least 0.9, where 1 is the maximum; inactive means score below 0.9). The following applies: mRNA level, 48 h; actives raise or lower the signal. In outline: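 Transcript levels of SULT2A1, quantified by qRT-PCR and normalized to three housekeeping genes, serve as the readout. Human HepaRG cultures receive test chemicals for 48 h at up to 100 uM in half-log steps, with 0.5% DMSO vehicle.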

Read-out in assay [3]: Transforming Growth Factor (TGFA), TGFA (gene 7039)
In words: LTEA_HepaRG_TGFA: Life Technologies and Expression Analysis (LTEA) Assay for Transforming Growth Factor (TGFA) using HepaRG (AID 2283532; active means hit-call score of the fitted dose curve at least 0.9, where 1 is the maximum; inactive means score below 0.9). The following applies: mRNA level, 48 h; actives raise or lower the signal. In outline: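 Differentiated HepaRG cells exposed 48 hours in serum-free induction medium, 0.5% DMSO vehicle, 8-point half-log series from 100 uM, in duplicate. TGFA mRNA by TaqMan qRT-PCR, normalised to ACTB, GAPDH, POLR2A; bidirectional fit versus DMSO.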

Read-out in assay [4]: Transforming Growth Factor (TGFB1), TGFB1 (gene 7040)
The assay can be described thus: LTEA_HepaRG_TGFB1: Life Technologies and Expression Analysis (LTEA) Assay for Transforming Growth Factor (TGFB1) Transporter using HepaRG (AID 2283533; active means hit-call score of the fitted dose curve at least 0.9, where 1 is the maximum; inactive means score below 0.9). The following applies: mRNA level, 48 h; actives raise or lower the signal. In outline: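 HepaRG, 48 h post-plating, switched to serum-free induction medium; chemicals 100 uM top, half-log, 8 pts, 0.5% DMSO, dup; 48 h exposure; RNA → Fluidigm TaqMan qRT-PCR; norm ACTB/GAPDH/POLR2A; bidirectional fit vs DMSO.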

Read-out in the next assay: TIMP1, TIMP1 (gene 7076)
The assay can be described thus: LTEA_HepaRG_TIMP1: Life Technologies and Expression Analysis (LTEA) Assay for TIMP1 using HepaRG (AID 2283534; active means hit-call score of the fitted dose curve at least 0.9, where 1 is the maximum; inactive means score below 0.9;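 further: TaqMan qRT-PCR signal normalized to ACTB GAPDH and POLR2A housekeeping genes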). To be noted: mRNA level, 48 h; actives raise or lower the signal. In outline: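 Readout is TIMP1 mRNA level measured by qRT-PCR and normalized to three housekeeping genes. Human HepaRG cells were treated for 48 h in duplicate at eight concentrations up to 100 uM (0.5% DMSO); gain or loss fitted against DMSO.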

Read-out in assay [5]: Tumor necrosis factor receptor 1 (TNFRSF1A), TNFRSF1A (gene 7132)
The assay can be described thus: LTEA_HepaRG_TNFRSF1A: Life Technologies and Expression Analysis (LTEA) Assay for Tumor necrosis factor receptor 1 (TNFRSF1A) using HepaRG (AID 2283535; active means hit-call score of the fitted dose curve at least 0.9, where 1 is the maximum; inactive means score below 0.9). The following applies: mRNA level, 48 h; actives raise or lower the signal. In outline: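 Read-out is TNFRSF1A transcript level by TaqMan qRT-PCR, normalized to three housekeeping genes, scored as gain or loss of signal versus 0.5% DMSO. Human HepaRG cells received test chemicals for 48 h at up to 100 uM (half-log series).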

Read-out in assay [6]: Thyroid Hormone Responsive (THRSP), THRSP (gene 7069)
In words: LTEA_HepaRG_THRSP: Life Technologies and Expression Analysis (LTEA) Assay for Thyroid Hormone Responsive (THRSP) using HepaRG (AID 2283536; active means hit-call score of the fitted dose curve at least 0.9, where 1 is the maximum; inactive means score below 0.9). The following applies: mRNA level, 48 h; actives raise or lower the signal. In outline:
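Differentiated HepaRG cells treated 48 h in serum-free induction medium with 8 half-log concentrations up to 100 uM (0.5% DMSO), duplicates. THRSP mRNA by TaqMan qRT-PCR normalised to ACTB, GAPDH, POLR2A; bidirectional fit versus DMSO.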

Read-out in assay [7]: Cellular tumor antigen p53 (Homo sapiens) (UniProt P04637)
In words: LTEA_HepaRG_TP53: Life Technologies and Expression Analysis (LTEA) Assay for Tumor Protein P53 (TP53) using HepaRG (AID 2283537; active means hit-call score of the fitted dose curve at least 0.9, where 1 is the maximum; inactive means score below 0.9). To be noted: mRNA level, 48 h; actives raise or lower the signal. In outline:
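Gain or loss of TP53 mRNA signal is scored relative to 0.5% DMSO after 48 h chemical treatment of HepaRG liver cells, tested in duplicate at eight half-log concentrations up to 100 uM.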

Read-out in assay [8]: UDP glucuronosyltransferase (UGT1A1), UGT1A1 (gene 54658)
In words: LTEA_HepaRG_UGT1A1: Life Technologies and Expression Analysis (LTEA) Assay for UDP glucuronosyltransferase (UGT1A1) using HepaRG (AID 2283538; active means hit-call score of the fitted dose curve at least 0.9, where 1 is the maximum; inactive means score below 0.9). The following applies: mRNA level, 48 h; actives raise or lower the signal. In outline:
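Differentiated human HepaRG cells in serum-free induction medium were exposed in duplicate for 48 h to eight half-log concentrations up to 100 uM in 0.5% DMSO. UGT1A1 mRNA was quantified by TaqMan qRT-PCR, normalized to ACTB, GAPDH and POLR2A, and fitted bidirectionally against DMSO.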

Read-out in assay [9]: UDP glucuronosyltransferase (UGT1A6), UGT1A6 (gene 54578)
The assay can be described thus: LTEA_HepaRG_UGT1A6: Life Technologies and Expression Analysis (LTEA) Assay for UDP glucuronosyltransferase (UGT1A6) using HepaRG (AID 2283539; active means hit-call score of the fitted dose curve at least 0.9, where 1 is the maximum; inactive means score below 0.9). To be noted: mRNA level, 48 h; actives raise or lower the signal. In outline:
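HepaRG, 48 h post-plating switch to serum-free induction medium; chemical 48 h, 100 uM top, half-log x8, duplicate, 0.5% DMSO. Phenobarbital 1mM induction control. UGT1A6 mRNA by TaqMan qRT-PCR; gain/loss fit vs DMSO.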

A short description of assay [10]: LTEA_HepaRG_LDH_cytotoxicity: Cytotoxicity Assessment in the Life Technologies and Expression Analysis (LTEA) Assay (AID 2283563).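 On AC50: LDH activity released into spent culture medium as a marker of cell death.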 In outline: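 Cells were thawed and plated for 48 h. Medium was then replaced with serum-free induction medium. Chemicals (8 half-log points, maximum 100 uM, 0.5% DMSO) were added in duplicate for 48 h, after which spent medium was assayed for LDH.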

Assay [11] is described as follows: ATG_XTT_Cytotoxicity: Cytotoxicity Assessment in the Attagene TRANS-FACTORIAL HepG2 Assay (AID 2283584). In outline: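 Cells: human HepG2, transiently transfected with MRTU reporter constructs. Exposure 24 h. Readout: XTT, cell number. Baseline/neg ctrl DMSO; loss-of-signal scored.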
The nature of assay [12]: TOX21_p53_BLA_p2_viability: Viability Assessment in the Tox21 HCT-116 p53 Agonism Beta-lactamase Assay, Phase 2 (AID 2283591).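 Further: compound exposure lasted 16 h at 37 °C; actives lower the ATP signal meaning cytotoxicity.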 In outline:
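HCT116 p53-bla cells, 4000/well, dosed after 5 h plating (217-fold dilution of DMSO stocks) and incubated 16 h at 37C. Viability taken as cellular ATP by CellTiter-Glo luminescence after 30 min RT; signal loss marks cytotoxicity.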

Assay [13] has as its target Cellular tumor antigen p53 (Homo sapiens) (UniProt P04637). The assay can be described thus: TOX21_p53_BLA_p2_ratio: Tox21 HCT-116 p53 Agonism Beta-lactamase Assay, Ratio, Phase 2 (AID 2283592). In outline: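 HCT116 p53-bla; 4000 cells/well; 5 h pre-incubation; cpd in DMSO, 217-fold dilution; 16 h 37C/5% CO2; CCF4-AM 2 h RT; Ex 405, Em 460/530 ratio; DMSO = baseline; positive fitting direction.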

The nature of assay [14]: TOX21_p53_BLA_p3_viability: Viability Assessment in the Tox21 HCT-116 p53 Agonism Beta-lactamase Assay, Phase 3 (AID 2283593).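 Further: cells exposed to compound for 16 h before reading.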 In outline:
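HCT116 cells, 4000/well, dosed 5 h after plating by pin transfer (217-fold dilution from DMSO stock) and incubated 16 h at 37C, 5% CO2. Viability read as ATP luminescence with CellTiter-Glo after 30 min at room temperature.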

Assay [15] concerns the target Cellular tumor antigen p53 (Homo sapiens) (UniProt P04637). In words: TOX21_p53_BLA_p3_ratio: Tox21 HCT-116 p53 Agonism Beta-lactamase Assay, Ratio, Phase 3 (AID 2283596). In outline: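 HCT116 p53-bla cells (4000/well) given compound in DMSO (217-fold dilution) after 5 h, incubated 16 h at 37C. CCF4-AM substrate 2 h at room temperature; 460/530 nm emission ratio, gain fitted against DMSO.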

Assay [16] is described as follows: TOX21_p53_BLA_p4_viability: Viability Assessment in the Tox21 HCT-116 p53 Agonism Beta-lactamase Assay, Phase 4 (AID 2283597).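 Further: hits lower the luminescence signal meaning cytotoxicity.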 In outline: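 Cells plated, 5 h pre-incubation; DMSO compounds pinned (217-fold dilution); 16 h, 37C/5% CO2; CCF4-AM 2 h RT; CellTiter-Glo 30 min RT; luminescence read.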
Assay [17] addresses Cellular tumor antigen p53 (Homo sapiens) (UniProt P04637). In words: TOX21_p53_BLA_p5_ratio: Tox21 HCT-116 p53 Agonism Beta-lactamase Assay, Ratio, Phase 5 (AID 2283599). In outline: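 HCT-116 p53-bla cells (4000/well) plated 5 h, dosed with compound (217-fold DMSO dilution) for 16 h at 37 C; CCF4-AM substrate 2 h at room temperature. Activity is the 460/530 nm emission ratio (405 nm excitation), fitted in gain-of-signal direction versus DMSO.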

Assay [18] in a line: TOX21_p53_BLA_p5_viability: Viability Assessment in the Tox21 HCT-116 p53 Agonism Beta-lactamase Assay, Phase 5 (AID 2283600). In outline: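 4000 cells/well; 5 h pre-incubation; DMSO compounds pin-transferred, 217-fold dilution; 16 h, 37C/5% CO2; CCF4-AM 2 h RT; CellTiter-Glo 30 min RT; luminescence.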
Read-out in assay [19]: X-box binding protein 1 (XBP1), XBP1 (gene 7494)
The assay can be described thus: LTEA_HepaRG_XBP1: Life Technologies and Expression Analysis (LTEA) Assay for X-box binding protein 1 (XBP1) using HepaRG (AID 2283540; active means hit-call score of the fitted dose curve at least 0.9, where 1 is the maximum; inactive means score below 0.9). To be noted: mRNA level, 48 h; actives raise or lower the signal. In outline:
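Transcript levels of XBP1, measured by qRT-PCR and normalised to three housekeeping genes, were fitted bidirectionally relative to 0.5% DMSO controls. Human HepaRG cells received eight-point half-log dilutions from 100 uM for 48 h.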

Molecules are shown by their SMILES. “And” between values parts separate entries of the source, which are not always exact repeats. Identical values can stand only once. Records with an inconclusive call do not appear. The source made the active and inactive calls. How the source made its calls, unless noted: active means hit-call score of the fitted dose curve at least 0.9, where 1 is the maximum; inconclusive means response in the unintended direction; inactive means score below 0.9.

Sequence of Cellular tumor antigen p53 (Homo sapiens) (P04637 whole entry, looked up): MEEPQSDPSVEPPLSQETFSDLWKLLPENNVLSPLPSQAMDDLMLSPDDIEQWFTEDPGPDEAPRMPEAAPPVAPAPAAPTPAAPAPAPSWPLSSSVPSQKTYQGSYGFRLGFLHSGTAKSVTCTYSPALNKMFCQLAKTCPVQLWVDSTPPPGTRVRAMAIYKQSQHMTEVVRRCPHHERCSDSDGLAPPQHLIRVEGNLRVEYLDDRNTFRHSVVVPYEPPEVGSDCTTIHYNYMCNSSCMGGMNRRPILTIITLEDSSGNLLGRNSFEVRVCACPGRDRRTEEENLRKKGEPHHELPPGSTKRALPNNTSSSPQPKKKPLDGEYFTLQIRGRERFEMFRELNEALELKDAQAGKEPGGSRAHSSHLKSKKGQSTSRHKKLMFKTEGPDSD

What is called AC50 is the concentration giving half of the maximal activity seen. On to `Nc1nc(Cl)nc2c1ncn2[C@H]1C[C@H](O)[C@@H](CO)O1`, for which the AC50 in assay [1] was 0.999 µM (active); in assay [2], 2.81 µM (active); in assay [3], 0.2 µM (active); in [4], 0.365 µM (active); in [5], 0.732 µM (active); in [6] it was 0.888 µM (active). The AC50 is 1.66 µM (active) in assay [8]; 2.42 µM (active) in [9]; 8.62 µM (active) in assay [10]; 271 nM (active) and 790 nM (active) in assay [13]; 468 nM (active) and 960 nM (active) in assay [15]; 455 nM (active) and 793 nM (active) in assay [17]. For the same compound, the outcome with TIMP1, TIMP1 (gene 7076) was “inactive”; in assay [7], “inactive”; in assay [11], “inactive”; in [12] it was “inactive”; in assay [14] it was “inactive”; in [16] it was “inactive”. Further, in assay [18], the outcome was inactive.
As for `COC(=O)[C@H]1[C@H]2C[C@@H]3c4[nH]c5cc(OC)ccc5c4CCN3C[C@H]2C[C@@H](OC(=O)c2cc(OC)c(OC)c(OC)c2)[C@@H]1OC`, the AC50 in assay [1] was 59 µM (active); in assay [2], 62.8 µM (active); in assay [6] it was 28.3 µM (active); in assay [8], 66.1 µM (active); in assay [9], 55.3 µM (active); in assay [19] it was 42.2 µM (active). Also, in assay [10], the AC50 is 30.3 µM (active). The outcome was “inactive” in [3]; “inactive” in assay [4]; “inactive” with TIMP1, TIMP1 (gene 7076); “inactive” in assay [5]; “inactive” in assay [7]; “inactive” in [11]. For the same compound, the outcome in [12], in assay [13], in assay [14], in assay [15], in assay [16] and in assay [17] was inactive. Besides, the outcome in assay [18] was inactive.
`O=[Si]=O`: the outcome in assay [1] was “inactive”; in assay [2], “inactive”; in assay [3] it was “inactive”; in assay [4] it was “inactive”; in the assay with TIMP1, TIMP1 (gene 7076), “inactive”; in assay [5], “inactive”. For the same compound, the outcome in assay [6], in assay [7], in assay [8], in assay [9], in assay [10] and in assay [11] was inactive. For the same compound, the compound was called inactive in assay [14] and in assay [16].
As for `CCCCCCCC(=O)OC`, the outcome in [1] was “inactive”; in assay [2] it was “inactive”; in [3], “inactive”; in [4], “inactive”; with TIMP1, TIMP1 (gene 7076) it was “inactive”; in assay [5], “inactive”. Further, the result in [6], in assay [7], in [8], in assay [9], in [10] and in [11] was inactive. For the same compound, the result in assay [12], in assay [14], in assay [15], in assay [16] and in assay [18] was inactive.
